Measured values taken from PubChem BioAssay (EPA / NIEHS).
Where “and” joins values, the source holds several entries; their conditions need not be identical. Equal entries are not always repeated. Records with an inconclusive call do not appear. Calls of active or inactive are those of the source. The calls were made as follows, unless noted: active = hit-call score of the fitted dose curve at least 0.9, where 1 is the maximum; inconclusive = response in the unintended direction; inactive = score below 0.9.

How the values were obtained:
[1] = molecular target: human Peroxisome Proliferator-activated Receptor alpha (PPARa), PPARA (gene 5465) (UniProt Q07869); experiment: ATG_PPARa_TRANS: Attagene TRANS-FACTORIAL HepG2 Assay for human Peroxisome Proliferator-activated Receptor alpha (PPARa) (AID 2283001)
Procedure, shortened: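 Gain-of-signal endpoint: reporter mRNA induction relative to DMSO, detected by fluorescent RT-PCR and capillary electrophoresis. HepG2 cells transiently carried GAL4-UAS-driven reporter units plus NR-Gal4 fusion; exposure lasted 24 h.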

[2] = molecular target: Nuclear receptor subfamily 1 group I member 2 (Homo sapiens) (UniProt O75469); experiment: ATG_PXR_TRANS: Attagene TRANS-FACTORIAL HepG2 Assay for human Pregnane X Receptor (PXR) (AID 2283008)
Procedure, shortened: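 HepG2 cells transiently transfected with GAL4-UAS reporter units and PXR-Gal4 chimera, exposed 24 h. Reporter mRNA quantified by RT-PCR, fluorescent labelling, HpaI digestion and capillary electrophoresis; gain of signal vs DMSO.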

[3] = molecular target: Peroxisome proliferator-activated receptor gamma (Homo sapiens) (UniProt P37231); experiment: ATG_PPARg_TRANS: Attagene TRANS-FACTORIAL HepG2 Assay for human Peroxisome Proliferator-activated Receptor-gamma (PPARg) (AID 2283007)
Procedure, shortened: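 After 24 h of chemical exposure, transfected HepG2 cells carrying PPARγ-Gal4 chimera reporter constructs are lysed for RNA. Reporter transcripts are measured by RT-PCR and capillary electrophoresis with fluorescent labelling, and gain of signal is fitted versus DMSO.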

[4] = molecular target: human Thyroid Receptor alpha (THRa1), THRA (gene 7067) (UniProt P10827); experiment: ATG_THRa1_TRANS: Attagene TRANS-FACTORIAL HepG2 Assay for human Thyroid Receptor alpha (THRa1) (AID 2283014)
Procedure, shortened: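 Reporter transcript induction, read by capillary electrophoresis of 6-FAM-labelled RT-PCR products, reflects activity of a transfected THRa1-Gal4 fusion in HepG2 liver cells. Cells were dosed for 24 h; activity was fitted in the positive direction against DMSO.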

[5] = molecular target: human RAR-related Orphan Receptor beta (RORb), RORB (gene 6096) (UniProt Q92753); experiment: ATG_RORb_TRANS: Attagene TRANS-FACTORIAL HepG2 Assay for human RAR-related Orphan Receptor beta (RORb) (AID 2283010)
Procedure, shortened: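 HepG2 cells transiently transfected with GAL4-UAS reporter units expressing chimeric NR-Gal4 protein; reporter mRNA measured 24 h after dosing by RT-PCR, 6-FAM labelling and capillary electrophoresis. Gain-of-signal fitted relative to DMSO baseline.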

[6] = molecular target: Retinoic acid receptor RXR-alpha (Homo sapiens) (UniProt P19793); experiment: ATG_RXRa_TRANS: Attagene TRANS-FACTORIAL HepG2 Assay for human Retinoid X Receptor alpha (RXRa) (AID 2283012)
Procedure, shortened: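 HepG2 cells transiently transfected with GAL4-UAS reporter units and chimeric RXRa-Gal4 protein, treated 24 h. Reporter mRNA measured by RT-PCR, fluorescent labelling, HpaI digestion and capillary electrophoresis. Induction fitted against DMSO.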

[7] = molecular target: human RAR-related Orphan Receptor gamma (RORg), RORC (gene 6097) (UniProt P51449); experiment: ATG_RORg_TRANS: Attagene TRANS-FACTORIAL HepG2 Assay for human RAR-related Orphan Receptor gamma (RORg) (AID 2283011)
Procedure, shortened: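 First, HepG2 liver cells were transfected with GAL4-UAS-driven reporter constructs and the RORg-Gal4 fusion. Next, they were treated with chemical for 24 h. Finally, reporter mRNA was quantified by RT-PCR and capillary electrophoresis, with upward activity fitted against DMSO.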

[8] = molecular target: human Retinoid X Receptor beta (RXRb), RXRB (gene 6257) (UniProt P28702); experiment: ATG_RXRb_TRANS: Attagene TRANS-FACTORIAL HepG2 Assay for human Retinoid X Receptor beta (RXRb) (AID 2283013)
Procedure, shortened: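 HepG2 cells were transiently transfected with multiplexed GAL4-UAS reporters and a chimeric RXRb-Gal4 construct, then exposed for 24 h. Reporter mRNA was quantified by RT-PCR, FAM labeling, HpaI digestion and capillary electrophoresis; gain of signal was scored against DMSO.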

[9] = molecular target: human Peroxisome Proliferator-activated Receptor delta (PPARd), PPARD (gene 5467) (UniProt Q03181); experiment: ATG_PPARd_TRANS: Attagene TRANS-FACTORIAL HepG2 Assay for human Peroxisome Proliferator-activated Receptor delta (PPARd) (AID 2283002)
Procedure, shortened: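 HepG2 cells transiently transfected with multiplexed GAL4-UAS reporter units and exogenous chimeric NR-Gal4 proteins; 24 h compound exposure. Reporter mRNA measured by RT-PCR, 6-FAM labelling, HpaI digestion and capillary electrophoresis; gain of signal versus DMSO.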

[10] = read-out: Intercellular Adhesion Molecule 1 (ICAM1), ICAM1 (gene 3383); experiment: BSK_3C_ICAM1: BioMAP Diversity Plus: 3C Assay for Intercellular Adhesion Molecule 1 (ICAM1) Biomarker Activity (AID 2283003; active = hit-call score of the fitted dose curve at least 0.9, where 1 is the maximum; inactive = score below 0.9); conditions: primary human endothelial cells (HUVEC); actives raise or lower the signal
Procedure, shortened: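 HUVEC primary cells stimulated under 3C conditions; ICAM1 measured by ELISA 24 h after compound dosing. Curves fitted bidirectionally against the DMSO baseline. Overt cytotoxicity checked by SRB staining of parallel cultures.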

[11] = BSK_3C_Proliferation: Cell Proliferation Assessment in the BioMAP Diversity Plus: 3C Assay (AID 2283006; active = hit-call score of the fitted dose curve at least 0.9, where 1 is the maximum; inactive = score below 0.9;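 as to AC50: potency may reflect either rise or fall in cell number versus DMSO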); conditions: primary human endothelial cells (HUVEC)
Procedure, shortened: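 Subconfluent HUVEC (3C system) cultured with chemical; relative cell number read at 48 h by sulforhodamine B total-protein staining (0.1% SRB after 10% TCA fixation, 560 nm). Bidirectional fit relative to DMSO.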

[12] = read-out: Interleukin-1 alpha (IL1a), IL1A (gene 3552); experiment: BSK_BE3C_IL1a: BioMAP Diversity Plus: BE3C Assay for Interleukin-1 alpha (IL1a) Biomarker Activity (AID 2283016; active = hit-call score of the fitted dose curve at least 0.9, where 1 is the maximum; inactive = score below 0.9); conditions: primary human bronchial epithelial cells; actives raise or lower the signal
Procedure, shortened: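 Human primary bronchial epithelial cells, 24 h chemical exposure; IL-1a quantified by ELISA, fitted bidirectionally against DMSO. Cytotoxicity assessed in parallel by SRB total-protein staining at the time of measurement.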

[13] = read-out: Monocyte Chemoattractant Protein-1 (MCP1), CCL2 (gene 6347); experiment: BSK_3C_MCP1: BioMAP Diversity Plus: 3C Assay for Monocyte Chemoattractant Protein-1 (MCP1) Biomarker Activity (AID 2283017; active = hit-call score of the fitted dose curve at least 0.9, where 1 is the maximum; inactive = score below 0.9); conditions: primary human endothelial cells (HUVEC); actives raise or lower the signal
Procedure, shortened: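 ELISA read-out of MCP-1 from human umbilical vein endothelial cell cultures harvested 24 h post-dosing. Gain or loss of signal was fitted relative to DMSO.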

[14] = read-out: Monocyte Chemoattractant Protein-1 (MCP1), CCL2 (gene 6347); experiment: BSK_4H_MCP1: BioMAP Diversity Plus: 4H Assay for Monocyte Chemoattractant Protein-1 (MCP1) Biomarker Activity (AID 2283018; active = hit-call score of the fitted dose curve at least 0.9, where 1 is the maximum; inactive = score below 0.9); conditions: primary human endothelial cells (HUVEC); actives raise or lower the signal
Procedure, shortened: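 Human umbilical vein endothelial cells (4H system) exposed to chemicals for 24 h in 96-well format. MCP-1 measured by ELISA; bidirectional fitting against DMSO, with SRB total-protein staining in parallel cultures for cytotoxicity.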

[15] = read-out: Human Leukocyte Antigen - DR isotype (HLADR), HLA-DRA (gene 3122); experiment: BSK_3C_HLADR: BioMAP Diversity Plus: 3C Assay for Human Leukocyte Antigen - DR isotype (HLADR) Biomarker Activity (AID 2283019; active = hit-call score of the fitted dose curve at least 0.9, where 1 is the maximum; inactive = score below 0.9); conditions: primary human endothelial cells (HUVEC); actives raise or lower the signal
Procedure, shortened: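 ELISA readout of surface HLA-DR on human umbilical vein endothelium, taken 24 h after chemical treatment. Gain- and loss-of-signal were both fitted relative to DMSO.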

[16] = read-out: Interleukin-8 (IL8), CXCL8 (gene 3576); experiment: BSK_3C_IL8: BioMAP Diversity Plus: 3C Assay for Interleukin-8 (IL8) Biomarker Activity (AID 2283020; active = hit-call score of the fitted dose curve at least 0.9, where 1 is the maximum; inactive = score below 0.9); conditions: primary human endothelial cells (HUVEC); actives raise or lower the signal
Procedure, shortened: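 Primary human umbilical vein endothelial cells were dosed for 24 h. IL-8 was quantified by ELISA and fitted bidirectionally against DMSO. Cytotoxicity was assessed in parallel cultures by SRB staining at 560 nm.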

[17] = read-out: Monokine induced gamma interferon (MIG), CXCL9 (gene 4283); experiment: BSK_3C_MIG: BioMAP Diversity Plus: 3C Assay for Monokine induced gamma interferon (MIG) Biomarker Activity (AID 2283021; active = hit-call score of the fitted dose curve at least 0.9, where 1 is the maximum; inactive = score below 0.9;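 as to AC50: MIG protein level measured by immunoassay in the treated endothelial cultures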); conditions: primary human endothelial cells (HUVEC); actives raise or lower the signal
Procedure, shortened: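 HUVEC primary endothelial cultures dosed with chemical; MIG quantified by ELISA at 24 h. Data fitted bidirectionally against DMSO control, with parallel SRB total-protein staining for cytotoxicity.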

Measured: AC50

Chain of human Thyroid Receptor alpha (THRa1), THRA (gene 7067) (P10827 whole entry, looked up, the tested form may be a part): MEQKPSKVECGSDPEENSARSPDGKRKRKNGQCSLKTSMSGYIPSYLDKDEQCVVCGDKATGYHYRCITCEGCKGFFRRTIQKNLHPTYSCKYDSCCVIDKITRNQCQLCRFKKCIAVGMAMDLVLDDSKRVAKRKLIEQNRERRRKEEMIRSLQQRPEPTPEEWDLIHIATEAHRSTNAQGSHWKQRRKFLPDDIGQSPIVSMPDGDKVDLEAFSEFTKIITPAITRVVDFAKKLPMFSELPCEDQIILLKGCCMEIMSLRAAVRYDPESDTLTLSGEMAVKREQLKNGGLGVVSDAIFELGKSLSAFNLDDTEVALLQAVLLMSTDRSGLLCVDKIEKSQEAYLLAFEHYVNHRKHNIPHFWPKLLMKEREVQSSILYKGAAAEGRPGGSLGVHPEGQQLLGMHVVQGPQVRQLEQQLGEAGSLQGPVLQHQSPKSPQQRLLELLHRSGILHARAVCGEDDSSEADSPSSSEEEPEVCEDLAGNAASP
Chain of Retinoic acid receptor RXR-alpha (Homo sapiens) (P19793 whole entry, looked up, the tested form may be a part): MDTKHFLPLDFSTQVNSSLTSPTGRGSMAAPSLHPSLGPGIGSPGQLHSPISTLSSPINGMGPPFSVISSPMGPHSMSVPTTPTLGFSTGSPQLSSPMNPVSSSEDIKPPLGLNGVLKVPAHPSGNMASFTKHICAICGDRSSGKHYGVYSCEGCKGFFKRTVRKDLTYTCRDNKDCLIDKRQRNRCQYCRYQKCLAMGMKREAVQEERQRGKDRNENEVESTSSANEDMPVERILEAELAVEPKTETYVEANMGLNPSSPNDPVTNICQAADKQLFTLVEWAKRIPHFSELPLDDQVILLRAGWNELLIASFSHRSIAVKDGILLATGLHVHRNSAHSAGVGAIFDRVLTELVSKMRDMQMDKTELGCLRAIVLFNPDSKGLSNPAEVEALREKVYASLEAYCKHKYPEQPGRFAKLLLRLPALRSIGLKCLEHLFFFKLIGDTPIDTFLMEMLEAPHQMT
Chain of Nuclear receptor subfamily 1 group I member 2 (Homo sapiens) (O75469 whole entry, looked up, the tested form may be a part): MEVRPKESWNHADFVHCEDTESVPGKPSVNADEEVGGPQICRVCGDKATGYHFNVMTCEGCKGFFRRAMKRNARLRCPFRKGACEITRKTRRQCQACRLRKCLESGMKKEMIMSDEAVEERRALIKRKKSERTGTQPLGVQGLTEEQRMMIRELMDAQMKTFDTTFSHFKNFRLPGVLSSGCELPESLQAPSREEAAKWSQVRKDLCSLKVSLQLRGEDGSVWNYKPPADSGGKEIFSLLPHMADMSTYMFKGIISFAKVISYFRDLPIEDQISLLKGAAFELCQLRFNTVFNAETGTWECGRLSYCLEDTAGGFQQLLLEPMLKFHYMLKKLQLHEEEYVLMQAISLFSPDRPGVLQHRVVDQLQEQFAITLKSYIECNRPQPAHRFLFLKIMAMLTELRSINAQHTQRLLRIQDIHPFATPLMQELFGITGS
Chain of human Retinoid X Receptor beta (RXRb), RXRB (gene 6257) (P28702 whole entry, looked up, the tested form may be a part): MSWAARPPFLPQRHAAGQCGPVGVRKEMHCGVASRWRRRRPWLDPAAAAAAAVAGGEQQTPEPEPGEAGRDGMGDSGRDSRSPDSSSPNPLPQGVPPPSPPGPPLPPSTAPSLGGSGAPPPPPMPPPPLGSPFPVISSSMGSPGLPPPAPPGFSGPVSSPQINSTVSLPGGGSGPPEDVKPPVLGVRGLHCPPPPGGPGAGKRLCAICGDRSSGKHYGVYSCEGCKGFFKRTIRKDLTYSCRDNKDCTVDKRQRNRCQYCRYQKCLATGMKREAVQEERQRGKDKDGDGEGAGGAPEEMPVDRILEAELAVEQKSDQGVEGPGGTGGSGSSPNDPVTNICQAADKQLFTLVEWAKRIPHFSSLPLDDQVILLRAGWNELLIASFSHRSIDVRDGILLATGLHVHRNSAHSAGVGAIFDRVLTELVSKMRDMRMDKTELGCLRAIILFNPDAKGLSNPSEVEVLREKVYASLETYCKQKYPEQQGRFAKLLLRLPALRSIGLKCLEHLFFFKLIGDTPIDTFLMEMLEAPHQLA
Chain of human Peroxisome Proliferator-activated Receptor alpha (PPARa), PPARA (gene 5465) (Q07869 whole entry, looked up, the tested form may be a part): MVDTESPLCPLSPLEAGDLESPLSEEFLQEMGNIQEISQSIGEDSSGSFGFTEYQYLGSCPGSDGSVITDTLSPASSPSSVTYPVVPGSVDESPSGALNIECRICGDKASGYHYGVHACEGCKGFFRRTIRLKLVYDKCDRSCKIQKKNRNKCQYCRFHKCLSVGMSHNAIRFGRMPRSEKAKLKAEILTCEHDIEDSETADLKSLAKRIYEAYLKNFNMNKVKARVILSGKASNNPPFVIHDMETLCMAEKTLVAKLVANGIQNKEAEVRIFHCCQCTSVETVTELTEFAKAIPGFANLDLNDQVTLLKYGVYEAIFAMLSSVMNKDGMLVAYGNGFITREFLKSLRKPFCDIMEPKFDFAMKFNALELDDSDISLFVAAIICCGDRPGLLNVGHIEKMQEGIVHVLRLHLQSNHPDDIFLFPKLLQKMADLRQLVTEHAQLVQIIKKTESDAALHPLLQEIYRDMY
Chain of human RAR-related Orphan Receptor beta (RORb), RORB (gene 6096) (Q92753 whole entry, looked up, the tested form may be a part): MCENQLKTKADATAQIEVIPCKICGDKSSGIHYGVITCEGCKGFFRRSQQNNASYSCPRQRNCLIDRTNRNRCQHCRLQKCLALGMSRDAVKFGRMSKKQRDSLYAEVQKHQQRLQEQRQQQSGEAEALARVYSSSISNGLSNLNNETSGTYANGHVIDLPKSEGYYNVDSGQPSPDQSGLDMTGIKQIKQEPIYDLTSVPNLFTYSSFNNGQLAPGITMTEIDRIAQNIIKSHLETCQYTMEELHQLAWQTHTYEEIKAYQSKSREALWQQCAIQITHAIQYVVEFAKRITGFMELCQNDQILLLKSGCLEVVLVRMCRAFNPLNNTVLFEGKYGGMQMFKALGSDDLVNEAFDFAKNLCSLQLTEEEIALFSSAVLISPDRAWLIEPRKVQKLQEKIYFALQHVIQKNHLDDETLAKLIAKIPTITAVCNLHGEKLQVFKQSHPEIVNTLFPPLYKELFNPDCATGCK
Chain of human RAR-related Orphan Receptor gamma (RORg), RORC (gene 6097) (P51449 whole entry, looked up, the tested form may be a part): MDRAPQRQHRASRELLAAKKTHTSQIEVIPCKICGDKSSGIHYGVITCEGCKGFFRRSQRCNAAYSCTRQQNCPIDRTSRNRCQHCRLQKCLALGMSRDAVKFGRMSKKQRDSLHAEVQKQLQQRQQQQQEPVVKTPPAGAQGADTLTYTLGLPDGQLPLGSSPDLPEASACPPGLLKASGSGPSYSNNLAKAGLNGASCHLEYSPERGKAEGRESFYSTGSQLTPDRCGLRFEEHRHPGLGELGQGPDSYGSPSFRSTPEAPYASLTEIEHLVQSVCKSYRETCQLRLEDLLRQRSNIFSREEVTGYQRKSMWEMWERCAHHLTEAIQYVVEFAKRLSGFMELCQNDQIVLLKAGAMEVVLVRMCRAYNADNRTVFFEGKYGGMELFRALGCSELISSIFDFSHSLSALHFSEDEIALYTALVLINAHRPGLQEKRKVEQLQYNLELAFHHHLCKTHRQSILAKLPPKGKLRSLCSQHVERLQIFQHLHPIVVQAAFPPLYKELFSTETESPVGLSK
Chain of Peroxisome proliferator-activated receptor gamma (Homo sapiens) (P37231 whole entry, looked up, the tested form may be a part): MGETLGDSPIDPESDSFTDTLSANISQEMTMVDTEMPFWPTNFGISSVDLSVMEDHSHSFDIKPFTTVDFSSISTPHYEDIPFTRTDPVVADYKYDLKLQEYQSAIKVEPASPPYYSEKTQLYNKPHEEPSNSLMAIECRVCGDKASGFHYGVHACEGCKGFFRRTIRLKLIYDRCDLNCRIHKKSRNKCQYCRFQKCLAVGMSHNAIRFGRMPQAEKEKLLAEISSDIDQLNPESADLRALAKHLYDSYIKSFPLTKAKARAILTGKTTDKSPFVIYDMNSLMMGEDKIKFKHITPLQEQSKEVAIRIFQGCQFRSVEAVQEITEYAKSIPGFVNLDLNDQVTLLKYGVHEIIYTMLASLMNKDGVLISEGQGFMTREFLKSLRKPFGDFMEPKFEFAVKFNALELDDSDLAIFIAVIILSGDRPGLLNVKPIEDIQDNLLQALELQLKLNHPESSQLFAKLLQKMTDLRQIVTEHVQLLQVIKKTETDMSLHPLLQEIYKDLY
Chain of human Peroxisome Proliferator-activated Receptor delta (PPARd), PPARD (gene 5467) (Q03181 whole entry, looked up, the tested form may be a part): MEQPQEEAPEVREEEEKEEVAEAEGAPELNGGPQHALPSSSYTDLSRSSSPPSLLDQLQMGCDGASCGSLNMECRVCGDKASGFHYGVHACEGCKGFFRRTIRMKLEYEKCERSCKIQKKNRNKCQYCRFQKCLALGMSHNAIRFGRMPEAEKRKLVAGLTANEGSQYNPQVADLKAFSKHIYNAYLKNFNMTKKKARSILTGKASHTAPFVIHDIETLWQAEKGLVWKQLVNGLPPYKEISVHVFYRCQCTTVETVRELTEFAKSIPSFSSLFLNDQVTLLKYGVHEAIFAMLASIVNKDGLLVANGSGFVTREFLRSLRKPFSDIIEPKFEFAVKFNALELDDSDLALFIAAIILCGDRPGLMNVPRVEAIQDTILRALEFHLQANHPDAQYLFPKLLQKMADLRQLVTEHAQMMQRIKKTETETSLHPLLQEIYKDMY

Nc1ccc(S(N)(=O)=O)cc1
inactive: [1] | [2]

COc1ccc(O)cc1
inactive: [1] | [3] | [4]

CC(=O)Nc1ccc(CC(=O)O)cc1
inactive: [1] | [3] | [5] | [6]

CCCCCCCCCCCCN
inactive: [1] | [5] | [7] | [8]

CC(C)[C@H]1CC[C@@H](C)CC1=O
inactive: [1] | [2] | [5] | [6] | [8]

O=C(O)CCCCCCCCCCC(=O)O
inactive: [1] | [2] | [5] | [4]

O=C(O)c1cccc(C(F)(F)F)c1
inactive: [1] | [3] | [6]

CC(C)(C)c1n[nH]c(=S)n(N)c1=O
inactive: [1] | [2] | [8] | [4]

Cc1c(N(C)C)c(=O)n(-c2ccccc2)n1C
inactive: [1] | [2] | [5] | [7] | [4]

S=C(S)NCCNC(=S)S
inactive: [1] | [3] | [7]

O=C1NC(=O)c2ccccc21
inactive: [1] | [3] | [5] | [7]

O=C(COc1ccc(Cl)cc1)N1CCN(Cc2ccc3c(c2)OCO3)CC1
inactive: [1] | [2] | [8] | [4]

CC(C#N)(CCC(=O)O)N=NC(C)(C#N)CCC(=O)O (centres undefined)
inactive: [1] | [2] | [5] | [7] | [8] | [4]

CCCC(=O)C(C)=O
inactive: [1] | [2] | [5] | [7]

O=C1OC2(c3cc(Br)c(O)c(Br)c3Oc3c2cc(Br)c(O)c3Br)c2c(Cl)c(Cl)c(Cl)c(Cl)c21
active: [10] 7.39 µM | [11] 8.03 µM | [3] 34.7 µM | [2] 4.84 µM | [12] 0.967 µM | [13] 4.82 µM | [14] 1.57 µM | [15] 2.68 µM | [16] 13.2 µM | [17] 16.3 µM
inactive: [9] | [5]

CCCCO
inactive: [1] | [2] | [5] | [6] | [4]

CCCCC/C=C/C=C/C=O
inactive: [9] | [2] | [5] | [6] | [4]
active: [10] 32.8 µM | [11] 20 µM | [3] 9.8 µM | [12] 20 µM | [13] 29.4 µM | [14] 36.3 µM | [15] 20 µM | [16] 31.8 µM | [17] 36.5 µM

Cc1ccc(O)c(C(C)(C)C)c1
inactive: [9] | [5] | [7] | [17]
active: [10] 33.7 µM | [11] 15.1 µM | [2] 19.1 µM | [8] 9 µM | [12] 29.6 µM | [13] 27.6 µM | [14] 24.9 µM | [15] 29.8 µM | [16] 36.5 µM

OCc1cccnc1
inactive: [1] | [2] | [5] | [4]

Nc1ccc(S(=O)(=O)O)c(N)c1
inactive: [1] | [8]

CCN(CC)CCOC(=O)c1ccc(N)cc1
inactive: [1] | [3] | [5] | [8] | [4]

CC1CCC2CC1C2(C)C (centres undefined)
inactive: [1] | [2] | [7] | [8]

OCC(CO)(CO)COCC(CO)(CO)CO
inactive: [1] | [2] | [6] | [8]

Cc1cccc(C)c1C
inactive: [1] | [3] | [5] | [7] | [4]

CCC(=O)OCc1ccccc1
not listed: [1] | [3] | [6] | [8]
inactive: all other assays above

CCCc1ccccc1O
active: [8] 65.7 µM
inactive: [1] | [3] | [2] | [4]

CC1COc2ccccc2N1C(=O)C(Cl)Cl (centres undefined)
active: [11] 5.24 µM | [2] 6.46 µM | [12] 5.26 µM | [15] 7.04 µM
not listed: [1] | [5] | [6] | [7] | [8]
inactive: all other assays above

CC(=O)[C@H]1CC[C@H]2[C@@H]3CC=C4C[C@@H](O)CC[C@]4(C)[C@H]3CC[C@]12C
active: [11] 7.47 µM and 6.54 µM | [2] 4.3 µM
not listed: [1] | [5] | [7] | [8]
inactive: all other assays above

OCCOCCOCCOCCO
inactive: [1] | [6]

CC(=O)OCc1ccc2c(c1)OCO2
inactive: [1] | [2] | [5] | [7] | [8]

CC1CCC(C(C)(C)O)CC1 (centres undefined)
inactive: [1] | [2] | [5] | [7] | [8] | [4]
